Sampled rows, rich in hits. Any-hit rate of the full collection: about 6.8%.
KB-V1 MDR tox: KB-V1 MDR subline cytotoxicity; Potency, µM (top dose mostly 46.1 µM), actives largely listed as cytotoxic; KB-V1 MDR cells viability, CellTiter-Glo, 72 h; actives 3.4% (n = 400,000); further: on the % scale 0 is the no-effect control and ±100 the full control effect; nearly all actives have a fitted effect of over 60% in size
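Potencies derive from concentration-effect curves fitted to normalized luminescence (CellTiter-Glo) of KB-V1 cells treated for 72 h at 37 degrees C in phenol-red-free DMEM containing 10% FBS.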
KB-3-1 tox: kills parental KB-3-1 adenocarcinoma cells | KB-3-1 viability, CellTiter-Glo ATP luminescence, 72 h | Potency, µM (top dose mostly 46.1 µM), usual class: cytotoxic | actives 1.4% (n = 400,000); further: on the % scale 0 is the no-effect control and ±100 the full control effect; nearly all actives have a fitted effect of over 60% in size
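Parental KB-3-1 viability, qHTS format: 72 h compound exposure, 37 °C; CellTiter-Glo; media-only wells and DMSO plates as controls; concentration-effect fits on corrected data.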
PTAP TSG101 blk: blocks PTAP/TSG101 interaction to inhibit HIV-1 budding | Fluorescence polarization, FITC-PTAP peptide / Tsg101 binding | Q99816 | Potency, µM (titrated, usually from 115 µM), for the others: at the top dose activity change, negative = inhibition, hits mostly inhibitors | 340,000 tested, under 10 active; active means well fitted inhibition curve with a large enough effect in the main read-out, with a control signal flat, not every such curve was filed as active; inconclusive means small, poorly fitted or top-dose-only effect, or effect the other way, or a change in a side signal; inactive means no such curve, though single readings can be large or run the other way; further: % of control where 0% means no effect
Target sequence (Q99816 whole entry, looked up): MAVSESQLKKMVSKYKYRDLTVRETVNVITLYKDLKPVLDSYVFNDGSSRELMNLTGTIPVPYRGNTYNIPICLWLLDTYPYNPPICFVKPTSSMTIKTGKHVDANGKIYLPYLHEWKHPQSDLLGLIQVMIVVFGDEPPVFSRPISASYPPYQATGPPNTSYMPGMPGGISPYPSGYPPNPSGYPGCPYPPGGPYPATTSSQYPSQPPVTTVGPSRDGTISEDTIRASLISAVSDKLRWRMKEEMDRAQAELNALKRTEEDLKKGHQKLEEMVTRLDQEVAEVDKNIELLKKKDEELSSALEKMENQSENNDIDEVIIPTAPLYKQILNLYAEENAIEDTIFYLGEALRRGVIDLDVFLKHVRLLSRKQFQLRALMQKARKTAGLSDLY
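Compounds were pin-transferred onto Tsg101 binding domain (10 uM final) in HEPES pH 7.5 buffer, then FITC-PTAP peptide was added at 50 nM final. After 20 min at RT, polarization reported peptide displacement across a qHTS concentration series.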
SW480 rereplic: DNA re-replication induction in SW480 cells. SW480 DNA re-replication, Hoechst DNA content imaging, 48 h. Potency, µM (highest dose often 46.1 µM), for the others: at the top dose re-replication activation, usual class: activators. actives 1.8% (n = 340,000). AID 624297; further: % of control where 0% means no effect; nearly all actives have a fitted effect of over 55% in size
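Cells (250 per well) received 23 nL compound or DMSO by pin tool and were kept 48 hr at 37 C, 5% CO2. Nuclei were then stained with Hoechst for 40 min and scanned for DNA content.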
MCF10A rereplic: induces DNA re-replication in MCF 10a normal breast cells; MCF 10A DNA re-replication, Hoechst nuclear intensity, 48 h; actives 2.9% (n = 350,000); AID 624296; Potency, µM (titrated, usually from 46.1 µM), for the others: at the highest dose activity, positive = re-replication, usual class: activators; further: % of control where 0% means no effect; nearly all actives have a fitted effect of over 50% in size
PINK1 modulator: changes PINK1 expression | AID 624263 | Potency, µM (top dose mostly 76.6 µM), for the others: at the top dose activation (PINK1 increase), actives largely listed as activators | actives 0.2% (n = 410,000) | PINK1 immunofluorescence, high-content cytometry, 24 h; active means well fitted activation curve with a large enough effect; inconclusive means small, poorly fitted or top-dose-only effect; cell line not stated here; further: % of control where 0% means no effect; nearly all actives have a fitted effect of over 65% in size
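A stable cell line was treated with compounds at 5 concentrations for 24 hours, with CCCP as control. PINK1 levels and mitochondrial localization were measured by immunofluorescence with mitochondrial, cell and nuclear markers after fixation, read by laser-scanning cytometry.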
Numbers without * were called inactive; i = inactive; u = inconclusive; x = not tested or not shown; ! = not active in a repeat; [ ] = dose if it differs, or a comment. Unless noted, the call rests on the fitted dose curve; in most records, active means well fitted curve in the direction sought with a large enough effect; inconclusive means small, poorly fitted or top-dose-only effect, or another doubt; inactive means no such curve, though single readings can be large; an effect the other way counts as inactive or inconclusive. Potency means the concentration at half of the fitted maximal effect.

SMILES	KB-V1 MDR tox	KB-3-1 tox	PTAP TSG101 blk	SW480 rereplic	MCF10A rereplic	PINK1 modulator
CC(C)Oc1ccc(C(=O)Nc2ccc3c(c2)CCCN3C(=O)c2cccs2)cc1	u	6.5µM*	x	x	x	1%
CCN1CCN(Cc2ccc(NC(=O)c3ccc(C)c(NC(=O)c4cccc5[nH]ccc45)c3)cc2C(F)(F)F)CC1	u	16µM*!	-5%	3.3µM*	u	1%
CCOc1cc(/C=C2\CN(CC)C/C(=C\c3ccc(O)c(OCC)c3)C2=O)ccc1O	u	u	-1%	u	u	-1%
CCOC(=O)Cc1csc(NC(=O)CSc2nncn2C)n1	i	i	1%	-4%[9.22 µM]	8%	0%
Cc1c(C(=O)OC/C(O)=C(\C#N)c2nc3ccccc3[nH]2)oc2ccc(Br)cc12	i	i	2%	2%	10%	8%
O=C(Nc1ccccc1)Nc1ncc(C(F)(F)F)cc1Cl	i	i	x	x	x	-1%
O=C(NNc1ccccc1F)c1sccc1Cl	x	x	x	x	x	3%
COc1ccc(C(=O)N2CCN(c3nc4c(C)c(Cl)ccc4s3)CC2)c(OC)c1	i	i	x	x	x	0%
Cc1ccc2c(c1)cc1c(=O)n(Cc3ccc(Cl)cc3)nc(C)n12	i	i	x	x	x	0%
COc1cc(-c2noc(C)c2C#CC2(N)CCCCC2)cc(OC)c1OC	21µM*!	u	1%	-4%	u	4%
Cc1cc(Cl)ccc1OCC(=O)N/N=C/c1ccc(OC2OC(CO)C(O)C(O)C2O)cc1 (centres undefined)	i	i	-2%	-7%	-1%	2%
Cc1cc(C)cc(NC(=O)CCn2c(=O)c3cccn3c3ccccc32)c1	u	9.2µM*	-3%	-13%	8.2µM*	4%
COc1ccc(P(=O)(COc2ccc([N+](=O)[O-])cc2)c2ccc(OC)cc2)cc1	4.1µM*	i	-2%	1%	8%	-3%
O=[N+]([O-])c1cccc(-c2cc(-c3cc(Br)ccc3O)[nH]n2)c1	21µM*	21µM*	-2%	u	14%	u
CCOC(=O)c1c(C)n(C)c2ccc(OCC(O)Cn3nc(C)c(Br)c3C)cc12 (centres undefined)	u	u	-5%	9%	15µM*	-3%
Cc1cccc(N2C(=O)CC(SC(=Nc3ccccc3)Nc3ccccc3)C2=O)c1 (centres undefined)	18µM*	u	-3%	3%	23%	-1%
COc1ccc(N2CCN(C(=O)c3cc4c(s3)CCCCC4)CC2)cc1	i	i	1%	-5%	10%	3%
CCCc1cc(=O)[nH]c2nnc(SCC)n12	x	x	x	x	x	3%
CN=c1c([N+](=O)[O-])nn(-c2ccc3c(c2)OCCO3)n1O	i	i	-10%	16µM*	2%	1%
COc1ccc(C)c2sc(N(CCCN(C)C)C(=O)c3ccc(S(=O)(=O)N4CCc5ccccc5C4)cc3)nc12	10µM*	u	-1%	u	16µM*	-1%
CCc1ccc(C(=O)c2cn(CC(=O)Nc3ccc(F)cc3)c3ccc(OC)cc3c2=O)cc1	i	i	x	x	x	1%
CCn1nc(C)c(NS(=O)(=O)c2ccc(C)cc2)c1C	16µM*	u	-2%	-4%	3%	3%[38.3 µM]
COc1ccc(C2CC(c3cccs3)=NN2C(=O)CCl)cc1OC (centres undefined)	u	u	-4%	2.1µM*	3.3µM*	-2%
O=C(NC(c1cccnc1)C(F)(F)F)c1cc(COc2ccc3c(c2)CCCC3)on1 (centres undefined)	u	21µM*	0%	u	u	15%
Cc1ccc(CNC(=O)c2c(-c3ccccc3Cl)noc2C)o1	i	i	x	x	x	0%
SMILES	KB-V1 MDR tox	KB-3-1 tox	PTAP TSG101 blk	SW480 rereplic	MCF10A rereplic	PINK1 modulator
CN1CCN(S(=O)(=O)c2ccc3ccccc3c2)CC1	i	i	-2%	u	1%	4%
Cc1c(/C=N/NC(=O)C(NC(=O)c2ccc3c(c2)OCO3)C(C)C)c2ccccc2n1C (centres undefined)	18µM*	i	1%	u	-75%	2%
O=C(c1cc(C(F)(F)F)cc(C(F)(F)F)c1)N1CCC2(CCCN(c3ccccc3)C2)CC1	x	x	x	x	x	1%
COc1ccc(-c2cn3cc(C(F)(F)F)cc(Cl)c3n2)cc1	u	u	-1%	18µM*	24%	3%
COc1ccc(OC)c(N=c2ssnc2Cl)c1	i	i	-1%	u	u	-1%
O=S(=O)(NCc1nc2cccnc2n1Cc1ccccc1Cl)c1ccc(F)c(Cl)c1	x	x	x	x	x	2%
Cc1ccc2onc(CC(=O)N3CCN(c4cc(Cl)ccc4C)CC3)c2c1	u	u	x	x	x	0%
CCOC(=O)c1[nH]c(C)c(C(=O)Nc2ccccc2F)c1C	3.7µM*	2.3µM*	1%	8.2µM*	7.3µM*	6%
COC(=O)CSc1nc2cc(C)ccc2cc1C#N	i	i	-3%	0%	13%	11%
Oc1ccccc1C1CC(c2cccs2)=NC(c2ccc(Cl)cc2)N1 (centres undefined)	i	u	1%	18µM*	4.6µM*	-1%
O=C(c1cnn2c(C(F)F)cc(-c3ccccc3)nc12)N1CCc2ccccc21	i	i	-6%	-1%	7%	7%
CCc1nnc(NC(=O)c2ccc(OC)c(S(=O)(=O)N3CCCC3)c2)s1	21µM*	i	-5%	-8%	5%	0%
CCCCN(CCCC)S(=O)(=O)c1ccc2oc(C(=O)N3CCOCC3)c(C)c2c1	4.6µM*	i	-2%	10%	2%	0%[38.3 µM]
COC(=O)CNC(=O)Nc1cc(C(=O)NCc2ccc(C)cc2)ccc1N1CCCC1	u	i	x	x	x	1%
COc1ccc(CNc2cccc3[nH]c(C(F)(F)F)nc23)cc1OC	i	i	-6%	2%	2%	25µM*
COc1ccc(C2(C(=O)NCC3Cc4cccc(-c5nc(C)cnc5C)c4O3)CCCC2)cc1 (centres undefined)	x	x	x	x	x	2%
CCCN1C(=O)S/C(=C\c2ccc(N3CCOCC3)o2)C1=O	u	u	u	3.7µM*	16µM*	9%
COCCNc1oc(/C=C/c2ccccc2OC)nc1S(=O)(=O)c1ccccc1	i	i	-3%	u	21µM*	0%

Assay outcomes deposited in PubChem BioAssay by National Center for Advancing Translational Sciences (NCATS).
